In the library only some 10% were active in any assay of this set; here they are far more common.
JMJD2A Tudor inh: JMJD2A Tudor domain (human) inhibition. O75164. AlphaScreen JMJD2A-Tudor / H3K4me3 peptide binding. Potency, µM (top dose mostly 114 µM), without a hit: top-dose activity change, negative = inhibition, usual class: inhibitors. 390,000 tested, 4.4% active; note: potency is the fitted concentration of half-maximal effect; % is set by controls: 0 for no effect and ±100 for the full control effect; nearly all actives have a fitted effect of over 50% in size
Six1-Eya2 blk: inhibitors of human Six1/Eya2 interaction | Q15475+O00167 | AlphaScreen GST-Six1/His-Eya2 binding, biochemical; hits give low values | activity change, % (test concentration not listed) | 360,000 tested, 0.56% active | AID 651725; in the data active = activity change below about -65%; inconclusive = mostly about -30% to -63%; note: % is set by controls: 0 for no effect and ±100 for the full control effect
Target sequence (O00167 whole entry, looked up): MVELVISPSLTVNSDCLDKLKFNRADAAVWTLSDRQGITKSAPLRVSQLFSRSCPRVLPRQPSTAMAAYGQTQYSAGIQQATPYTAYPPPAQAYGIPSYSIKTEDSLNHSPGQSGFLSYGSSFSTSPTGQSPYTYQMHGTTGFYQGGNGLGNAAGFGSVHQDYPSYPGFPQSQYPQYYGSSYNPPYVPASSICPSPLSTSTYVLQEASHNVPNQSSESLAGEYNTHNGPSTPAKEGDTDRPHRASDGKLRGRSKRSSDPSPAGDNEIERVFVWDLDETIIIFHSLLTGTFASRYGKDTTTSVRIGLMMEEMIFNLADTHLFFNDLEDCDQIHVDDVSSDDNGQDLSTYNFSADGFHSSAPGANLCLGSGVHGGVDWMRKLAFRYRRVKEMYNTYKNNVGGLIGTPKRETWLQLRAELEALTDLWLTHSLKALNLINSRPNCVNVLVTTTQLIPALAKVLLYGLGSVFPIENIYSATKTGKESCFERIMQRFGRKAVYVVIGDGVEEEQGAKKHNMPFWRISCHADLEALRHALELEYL
Target sequence (Q15475 whole entry, looked up): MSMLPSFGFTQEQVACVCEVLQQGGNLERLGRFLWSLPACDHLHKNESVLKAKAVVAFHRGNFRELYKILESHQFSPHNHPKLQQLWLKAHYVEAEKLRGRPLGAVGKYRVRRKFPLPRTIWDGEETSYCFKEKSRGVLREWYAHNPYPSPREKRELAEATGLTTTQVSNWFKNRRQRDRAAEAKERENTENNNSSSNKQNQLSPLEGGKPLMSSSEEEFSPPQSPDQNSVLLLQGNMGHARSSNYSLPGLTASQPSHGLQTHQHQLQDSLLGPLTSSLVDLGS
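Compounds are tested against tagged Six1 and Eya2 proteins bridged by glutathione donor and nickel acceptor beads; after a one-hour incubation at 37 °C without light, AlphaScreen emission is recorded.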
HP1b chromo inh: inhibitors of HP1-beta chromodomain binding to methylated histone tails; P83916; Potency, µM (highest dose often 114 µM), for the others: top-dose activity change, negative = inhibition, actives largely listed as inhibitors; 390,000 tested, 0.56% active; AID 540317; AlphaScreen HP1-beta / biotin-H3K9me3 peptide binding; note: potency is the fitted concentration of half-maximal effect; nearly all actives have a fitted effect of over 70% in size
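Compound inhibition of the preformed complex between 50 nM HP1-beta and 50 nM biotinylated H3K9me3 peptide was read by AlphaScreen. Buffer was PBS pH 7.4 with 0.01% Tween-20. Incubations ran 30 min at room temperature, with 10 ug/mL donor/acceptor beads.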
CtBP-E1A inh: blocks the CtBP interaction with E1A. AlphaScreen GST-E1A/His-CtBP binding, 1536-well; hits give low values. activity change, % (concentration not given with the values). 340,000 tested, 0.49% active. AID 651724; in the data active = activity change below about -65%; inconclusive = mostly about -30% to -63%; note: % is set by controls: 0 for no effect and ±100 for the full control effect
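Homogeneous bead-based format: GST-tagged E1A captured on glutathione donor beads, His-tagged CtBP on nickel acceptor beads; compounds precede bead addition by 2 h at 37 °C.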
BAZ2B block: inhibitors of human BAZ2B bromodomain; Potency, µM (highest dose often 114 µM), for the others: at the highest dose activity change, negative = inhibition, hits mostly inhibitors; Q9UIF8; 360,000 tested, 4.4% active; AlphaScreen BAZ2B-H3K14Ac peptide displacement; note: potency is the fitted concentration of half-maximal effect; % is set by controls: 0 for no effect and ±100 for the full control effect; nearly all actives have a fitted effect of over 60% in size
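BAZ2B (50 nM) with biotin-H3(5-23)K14Ac peptide (50 nM) in PBS pH 7.4, 0.01% Tween-20, preformed 30 min, then compound 30 min at room temperature; top concentration 110uM. AlphaScreen streptavidin donor/nickel chelate acceptor beads (10 ug/mL final), 20 min dark, signal read.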
G9a block: inhibitors of human histone lysine methyltransferase G9a; Potency, µM (titrated, usually from 102 µM), inactives show at the top dose activity, negative = inhibition, usual class: inhibitors; G9a H3K9 monomethylation, AlphaScreen, 2 h; AID 504332; 350,000 tested, 8.8% active; Q96KQ7; note: potency is the fitted concentration of half-maximal effect; % is set by controls: 0 for no effect and ±100 for the full control effect; nearly all actives have a fitted effect of over 75% in size
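Signal arises when biotinylated H3K9 peptide, once monomethylated, bridges streptavidin donor and antibody-captured acceptor beads. Enzyme at 20 nM was preincubated 15 min with test compounds; peptide 500 nM and SAM 20 uM then reacted for 2 h.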
* marks the source's active call; other numbers are inactive results; ? = inconclusive; . = no result given; ! = not active in a repeat; [ ] = remark or other dose. Unless noted, calls come from the whole dose curve; as a rule, active = well fitted inhibition curve with a large enough effect; inconclusive = small, poorly fitted or top-dose-only effect; inactive = no such curve, though single readings can be large or run the other way.

SMILES	JMJD2A Tudor inh	Six1-Eya2 blk	HP1b chromo inh	CtBP-E1A inh	BAZ2B block	G9a block
FC(F)(F)c1cccc(N2Cc3ccccc3C2)c1	-9%	-1	45%	-2	-2%	16%[0.0925 µM]
CC1CN(C(=S)Nc2ccccc2)N(c2ccccc2)C1 (centres undefined)	-4%	-1	63%	2	6%	4%
C#CCOCCOCCOCCNc1nc(N2CCN(C(=O)[C@H](C)n3cc(CCC(=O)O)nn3)CC2)nc(N2CCN(C(=O)[C@H](CCCCN)n3cc(CCCC)nn3)CC2)n1	-17%	12	23%	7	.	.
CCCc1nnc(SCC(=O)N2CCCCC2C)n1CC1CCCO1 (centres undefined)	-17%	-2	33%	2	1%	3%
Cc1ccccc1-n1c(SCC(=O)N2CCC(C(=O)O)CC2)nnc1-c1ccncc1	-6%	8	53%	2	29%	-1%
Nc1ncnc2c1ncn2CCOc1ccccc1	-20%	11	34%	-6	-3%	9%[59 µM]
C/C(=N\NS(=O)(=O)c1ccc([N+](=O)[O-])cc1)c1cccs1	?	1	-5%	.	?	45µM*
CCOC(=O)c1sc(N)c(C(=O)Nc2ccccc2)c1C	-20%	-12	?	0	-19%	10µM*
O=C(NC1CCSc2ccccc21)c1ccccc1F (centres undefined)	-6%	-4	45%	-5	-3%	.
Cc1onc(-c2ccccc2Cl)c1C(=O)Nc1ccc(-n2nncc2-c2ccco2)cc1	?	-14	-6%	-12	?	40µM*
O=C1c2ccccc2NC(c2cn[nH]c2-c2ccc(Cl)cc2)N1O (centres undefined)	?	-4	42%	-8	-34%	28µM*
O=C(c1cccc(F)c1)N1CCC2(CC1)CN(c1ccccc1)C2	.	.	.	.	.	5%[12.7 µM]
O=C(O)c1cc(-c2ccccc2)n(-c2ccccc2C(=O)O)n1	28µM*	7	-4%	5	12%	?
O=C(c1c[nH]c(C(=O)C(Cl)(Cl)Cl)c1)c1c(F)cccc1F	22µM*	14	3%	3	-23%	-41%
CCOC(=O)c1[nH]c(C)c(C(=O)NC(CC)Cc2ccccc2)c1C (centres undefined)	-18%	.	10%	.	-5%	-37%[59 µM]
NC(=O)c1cccnc1Oc1ccc(Cl)cc1	-11%	2	13%	-2	-20%	.
CC(Oc1cccc(Cl)c1)C(=O)Nc1ccc(S(=O)(=O)NC2=NCCCCC2)cc1 (centres undefined)	-18%	-6	9%	-18	6%	35µM*
COc1ccccc1CNC(=O)CCS(=O)(=O)c1ccc(Cl)cc1	-8%	6	16%	-23	8%	31%[0.501 µM]
NC(=O)[C@@H]1CCCNc2c(I)cc([N+](=O)[O-])cc2C(=O)N[C@@H](CCC(=O)O)C(=O)N[C@@H](CO)C(=O)N1	-6%	2	39%	4	-5%	35µM*
CC(CCc1ccccc1)NC(=O)COC(=O)C(CCC(N)=O)NC(=O)c1ccc(F)cc1 (centres undefined)	-4%	7	35%	.	8%	2%[2.33 µM]
CCOC(=O)c1c(C2COc3ccccc3O2)csc1N (centres undefined)	?	-10	-16%	-12	?	50µM*
CN1CCN(c2c(F)cc3c(=O)c(C(=O)O)cn4c3c2SCC4)CC1	-9%	-1	29%	0	?	7.9µM*!
Cc1ccc(S(=O)(=O)Nc2nc3n(n2)C(c2ccc(F)cc2)C=C(c2ccccc2)N3)cc1 (centres undefined)	-7%	.	31%	.	-15%	?
CCOC(=O)c1c(C)oc2ncnc(Nc3ccc(F)cc3Cl)c12	-17%	.	32%	.	14%[57.1 µM]	-25%[59 µM]
Cc1cc(C(=O)N2CCN(c3cccc(Cl)c3)CC2)c2c(C)nn(-c3ccccc3Cl)c2n1	-23%	.	20%	.	-30%	-39%[59 µM]
O=c1[nH]c(/C=C\c2ccc(O)c(O)c2)nc(O)c1[N+](=O)[O-]	?	-23	-4%	?	?	40µM*
Cc1ccsc1/C=N/N1CCN(c2ccccn2)CC1	63µM*	-24	-35%	-24	40µM*	50µM*
COc1ccc(CC(=O)N/N=C/c2ccc(C)s2)cc1	-5%	0	33%	3	.	.
